Screens: PubChem, National Center for Advancing Translational Sciences (NCATS)
KinaseGlo FLuc: Kinase-Glo luciferase inhibition (counter-screen); Potency, µM (series often up to 38.3 µM), inactives show top-dose activity change, negative = inhibition, actives largely listed as inhibitors; Q27757; 200,000 tested, 0.28% active; Kinase-Glo luciferase, ATP luminescence, 8 min; note: nearly all actives have a fitted effect of over 60% in size
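Luminescence was the read-out, taken after 8-minute incubation at ambient temperature. Luciferase turned over luciferin with 10 uM ATP in imidazole pH 7.2 buffer containing KCl, MgCl2, Tween 20 and BSA.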
RORgamma inh: inhibitors of mouse ROR gamma transcriptional activity | P51450 | Potency, µM (highest dose often 53.6 µM), for inactives: at the highest dose activity change, negative = inhibition, usual class: inhibitors | Drosophila S2 Gal4-RORgamma UAS-luciferase reporter, 20 h | 310,000 tested, 5.4% active; note: nearly all actives have a fitted effect of over 60% in size
Target sequence (P51450 whole entry, looked up, the tested form may be a part): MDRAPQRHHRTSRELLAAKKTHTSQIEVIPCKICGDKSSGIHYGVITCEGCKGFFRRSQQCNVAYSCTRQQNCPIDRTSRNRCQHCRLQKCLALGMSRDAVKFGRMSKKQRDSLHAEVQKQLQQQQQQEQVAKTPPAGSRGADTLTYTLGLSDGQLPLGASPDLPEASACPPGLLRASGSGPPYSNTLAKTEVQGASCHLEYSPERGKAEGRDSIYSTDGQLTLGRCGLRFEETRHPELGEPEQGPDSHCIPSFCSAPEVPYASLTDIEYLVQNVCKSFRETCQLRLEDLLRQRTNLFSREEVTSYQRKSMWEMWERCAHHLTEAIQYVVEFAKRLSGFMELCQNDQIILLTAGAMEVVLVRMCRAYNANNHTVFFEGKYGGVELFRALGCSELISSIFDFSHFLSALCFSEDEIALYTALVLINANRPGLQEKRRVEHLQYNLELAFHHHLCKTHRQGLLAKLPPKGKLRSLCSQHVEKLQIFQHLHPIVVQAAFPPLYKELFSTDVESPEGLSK
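Stably transfected Drosophila Schneider cells are the test system, with ROR gamma fused to Gal4 and luciferase under UAS control; luminescence is read after 20 hr of 700 uM copper sulfate induction at ambient temperature.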
VP16 counter: counter-screen for ROR gamma inhibitors: Gal4-VP16 reporter | 310,000 tested, 3.5% active | Potency, µM (highest dose often 53.6 µM), for inactives: top-dose activity, negative = inhibition, usual class: inhibitors | Drosophila S2 Gal4-VP16 UAS-luciferase, luminescence, 20 h;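 note: Gal4-VP16 expression switched on by copper sulfate through the metallothionein promoter; nearly all actives have a fitted effect of over 50% in size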
* = called active by the depositor; ? = inconclusive; · = not tested or not shown; ! = a repeat was not active; [ ] = dose if it differs, or a comment. Compounds with a hit are over-represented: about 6.4% of the library has one in this group of screens. Calls come from the whole dose curve; as a rule, active = well fitted curve in the direction sought with a large enough effect; inconclusive = small, poorly fitted or top-dose-only effect, or another doubt; inactive = no such curve, though single readings can be large; an effect the other way counts as inactive or inconclusive. % is set by controls: 0 for no effect and ±100 for the full control effect; potency is the fitted concentration of half-maximal effect.

SMILES	KinaseGlo FLuc	RORgamma inh	VP16 counter
Cc1ccccc1N1C(=O)c2cccc3c(N(C)CCO)ccc(c23)C1=O	0.6%	11.2µM*	-2.2%
NC(=O)CSc1nnc(-c2ccccc2F)n1C1CC1	·	4.2%	-7.0%
S=C(NN=C(C1CC1)C1CC1)Nc1ccccc1	-1.4%	11.2µM*	17.8µM*
C/C(=N\NC(=O)c1cccc(Cl)c1)c1cccc(NC(=O)C(C)C)c1	-4.8%	20.8%	-4.9%
CC(C)C1Oc2ccccc2N(CC(=O)N2CCOCC2)C1=O (centres undefined)	·	-6.8%	10.4%
Cc1ccc2sc(NC(=O)C3CC3)nc2c1C	·	36.6%	-1.9%
N#CCCn1c(=O)c(-c2cc(F)cc(F)c2)nc2cnc(Nc3ccccc3)nc21	·	11.0%	-2.3%
COc1ccc(SCC(CC(C)C)N2CCN(C)CCC2=O)cc1 (centres undefined)	·	11.3%	11.8%
CCN1C(=S)N[C@@H](CCc2ccccc2)C(C(=O)OC)=C1C	·	4.47µM*!	?
Cc1ccc(NC(=S)NCCc2ccccc2)nc1	-6.5%	0.501µM*	5.01µM*
COC(=O)[C@H]1[C@@H]2C[C@H]3c4[nH]c5ccccc5c4CCN3C[C@@H]2CC[C@@H]1O	-1.8%	4.6%	-5.0%
Cc1cccc(N2CCN(C(=O)CN3CCOc4ccccc43)CC2C)c1 (centres undefined)	-1.9%	12.3%	-2.4%
COc1cc2c(cc1CC=C(C)C)C(=O)C[C@@H](c1ccc(O)cc1)O2	·	-40.3%	11.2µM*
O=C1CSC(=NC2CCCCC2)N1	-0.4%	?	?
O=C(Nc1ccc(N2CCOCC2)cc1)c1ccc(S(=O)(=O)N2CCCCC2)cc1	·	-0.8%	1.9%
CC(C)C(=O)Nc1ncc(Cc2ccccc2Cl)s1	5.2%	?	5.4%
CCS(=O)(=O)N1CCN(C(=O)c2cccc3ccccc23)CC1	·	-11.2%	0.2%
CCC(=O)NC(=S)Nc1ccccc1C(=O)OC	-2.6%	12.6µM*	?
S=c1nc(-c2ccccc2)[nH]c2ccccc12	-0.5%	0.794µM*	7.08µM*
Cn1nnc(NC(=S)NC(=O)c2cc(Cl)ccc2Cl)n1	·	0.794µM*	2µM*
O=C(Nc1ccccc1)C1=C[C@@H](C2CC2)C[C@@H](OCc2ccc(CO)cc2)O1	·	11.6%	-0.4%
CCn1cc(C(=O)NCCN(C)C)c(=O)c2cc(F)c(N3CCN(C)CC3)cc21	·	-3.7%	0.3%
C=CCSc1nc2sc(C)c(C)c2c(=O)n1N	-0.9%	31.0%	2.6%
COc1ccc(-n2c(=O)c(-c3ccc(F)cc3)nc3cncnc32)cc1	·	-14.3%	4.0%
COc1cccc(NC(=O)C2CC(=O)N/C(=N/NC(=O)c3ccc(C)cc3)S2)c1 (centres undefined)	·	6.31µM*	11.2µM*
SMILES	KinaseGlo FLuc	RORgamma inh	VP16 counter
O=C(CN1C(=O)NC2(CCCC2)C1=O)N1CCc2ccccc2C1	-1.2%	10.1%	-5.7%
COc1cccc(OC)c1OCCCCc1c(C)n[nH]c1C	-2.5%	24.4%	-6.1%
Cn1c2c(c(=O)n(C)c1=O)C(C(F)(F)F)(C(F)(F)F)N=C(c1ccc(Cl)cc1)N2	2.2%	6.31µM*	3.16µM*
Cc1ccc(S(=O)(=O)n2cc(-c3ccccc3)c(N)n2)cc1	17.3%	20.6%	0.3%
CCC1CCC(C(=O)NC(C(=O)NCCCN2CCCCC2C)C(C)C)CC1 (centres undefined)	-1.1%	-7.9%	-0.9%
Cc1ccnc(NC(=O)Cc2ccc(-c3ccccc3)cc2)c1	·	11.2µM*	?
Brc1ccc(C2C3=C(Nc4ncnn42)c2ccccc2OC3c2ccncc2)cc1 (centres undefined)	-2.6%	?	-24.9%
CC(/C=N/NC(=O)CSc1n[nH]c(=O)[nH]c1=O)=C\c1ccccc1	·	11.0%	3.6%
Cc1ccc(-c2csc(N3CCC[C@@H]3C(=O)NCCn3c(-c4ccncc4)nc4ccccc43)n2)cc1	·	-34.0%	?
COc1ccc(S(=O)(=O)NCc2ccco2)cc1NC(=O)c1ccccc1	·	2.4%	?
Cc1nc2ccccc2nc1N/N=C/c1ccc(O)cc1	·	?	-23.0%
CCC1=NN(C(=O)Cc2ccc([N+](=O)[O-])cc2)C(O)(C(C)(C)C)C1 (centres undefined)	1.5%	8.91µM*	-8.5%
COc1ccc(CNC(=O)C(c2ccncc2)N(C(=O)Cc2cccs2)c2ccccc2)cc1 (centres undefined)	-0.3%	28.7%	1.5%
Cc1ccccc1OC1C(=O)N(Cc2ccc3c(c2)OCO3)C1c1sccc1C (centres undefined)	-2.6%	25.2%	-6.4%
CCCOc1ccc(C(=O)C(CN2CCCC2)c2ccccc2)cc1 (centres undefined)	2.5%	?	?
Cn1c(-c2ccc(Cl)cc2)cnc1N	-0.3%	?	?
C=CCNC(=O)CSc1nnc(C(CC)N(C)C)n1C1CCCCC1 (centres undefined)	·	12.5%	-10.6%
COc1cccc(CCNC(=O)c2ccc(OC)c(OC3CCN(C(C)C)CC3)c2)c1	·	1.2%	-1.1%
COc1ccc(-n2c(C)nc3cc(C(=O)N4CCOCC4)ccc32)cc1	-2.7%	2µM*	-6.6%
Cc1ccc(S(=O)(=O)N2CCc3ccccc3C2CC(=O)O)cc1 (centres undefined)	·	16.6%	-0.6%
CN1CCN(C(=S)NC(=O)c2ccc(Cl)cc2)CC1	-0.3%	0.398µM*	1µM*
O=C(Nc1ccncc1)c1cn(-c2ccccc2)nc1-c1cccs1	0.8%	19.9%	4.4%
COCCn1c(=O)cnc2cnc(N3CCNCC3)nc21	-1.4%	-21.0%	-0.1%
O=C(c1ccccc1NS(=O)(=O)c1cccc(C(F)(F)F)c1)N1CCc2ccccc21	3.8%	15.3%	-10.1%
CCc1nnc(NC(=O)CSc2nnc(COc3ccccc3)n2-c2ccc(C)cc2)s1	-8.2%	3.2%	2.7%
SMILES	KinaseGlo FLuc	RORgamma inh	VP16 counter
COc1ccc(-c2nc3ccccc3c(=O)n2-c2c(C)n(C)n(-c3ccccc3)c2=O)cc1	·	15.3%	-1.9%
O=C(/C=C/Nc1cccc(O)c1)c1ccccc1	?	5.01µM*	6.31µM*
COc1ccc(OC)c(NC(=O)C2CCC(CNc3c(N4CCC(C)CC4)c(=O)c3=O)CC2)c1 (centres undefined)	1.4%	0.794µM*	-6.6%
Cc1cc(=O)oc2cc(NC(=O)CC(N)C(=O)O)ccc12 (centres undefined)	·	-6.8%	6.9%
CCOC(=O)C(C(=O)N(C)C)c1ncc(C(F)(F)F)cc1Cl (centres undefined)	0.0%	-1.3%	-3.1%
COc1ccc(NC(=S)N(CCCN2CCN(C)CC2)Cc2cccs2)cc1	1.7%	-10.9%	0.9%
Cc1ccc(Oc2nc(CN3CCOCC3)nc3sc4c(c23)CCC(C)C4)cc1 (centres undefined)	1.3%	?	?
C/C(=C\C(=O)c1cccnc1)Nc1ccc(O)cc1	-3.1%	12.6µM*	?
COc1ccc(OC)c(C(=O)c2ccc(C(=O)Nc3ccc(NC(C)=O)cc3)cc2)c1	·	-30.4%	-19.1%
O=C1C=CC(=C(c2ccc(O)cc2)c2ccc(O)cc2)C=C1	-1.4%	?	?
Cc1ccc(NC(=O)C(=O)Nc2ccccn2)cc1	?	6.31µM*	5.62µM*
COc1cc2[nH]c(=S)nc(NCc3cccc(Cl)c3)c2cc1OC	·	3.16µM*	7.94µM*
COc1ccc(-n2cc(C#N)c(=O)[nH]c2=O)cc1	1.4%	-1.6%	-1.9%
O=C1c2ccccc2C(=O)c2c1cccc2N(CCO)CCO	·	?	-9.5%
C[n+]1cn(Cc2ccc(C#N)cc2)c2ccccc21	·	-1.7%	-0.3%
